Screening results from PubChem BioAssay.
USP17 block: inhibitors of human USP17 deubiquitinase. Ubiquitin carboxyl-terminal hydrolase 17-like protein 5 (Homo sapiens), A8MUK1. purified USP17, Ub-rhodamine cleavage fluorescence, 3 h. inhibition, % at 50 µM. 47,000 compounds, 6.5% hits. AID 1645855, 2021
Target sequence (A8MUK1 whole entry, looked up): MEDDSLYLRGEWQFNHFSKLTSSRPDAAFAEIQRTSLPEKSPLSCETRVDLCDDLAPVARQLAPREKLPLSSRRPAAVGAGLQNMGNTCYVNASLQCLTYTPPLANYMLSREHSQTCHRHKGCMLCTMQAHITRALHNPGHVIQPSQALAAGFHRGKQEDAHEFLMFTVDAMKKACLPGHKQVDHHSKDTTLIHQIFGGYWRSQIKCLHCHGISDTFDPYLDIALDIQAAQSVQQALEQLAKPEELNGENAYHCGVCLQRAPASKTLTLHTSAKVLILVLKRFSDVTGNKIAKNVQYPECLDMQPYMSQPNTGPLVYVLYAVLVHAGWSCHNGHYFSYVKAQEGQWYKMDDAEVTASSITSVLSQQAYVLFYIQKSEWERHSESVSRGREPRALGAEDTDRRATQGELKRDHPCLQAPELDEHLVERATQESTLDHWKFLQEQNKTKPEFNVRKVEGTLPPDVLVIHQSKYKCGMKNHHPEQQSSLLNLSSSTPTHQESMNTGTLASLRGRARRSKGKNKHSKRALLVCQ
USP30 block: inhibitors of human USP30 deubiquitinase | Ubiquitin carboxyl-terminal hydrolase 30 (Homo sapiens), Q70CQ3 | purified USP30, Ub-rhodamine cleavage fluorescence | inhibition, % at 25 µM | 47,000 compounds, 5.3% hits | AID 1645860, 2021
Starred values were filed as active, the others as inactive; / = no result given. Only some compounds are listed: those with a hit (about 9.6% of all), similar ones and a draw of the others. No stated cut-off is given here; in the data, active means inhibition above about 30%; inactive means the rest.

SMILES	USP17 block	USP30 block
Cc1c(-c2noc(-c3ccncc3)n2)nnn1-c1ccccc1	30	31*
COc1cccc(CC(=O)NC2CCN(c3ccccc3)C2=O)c1 (stereo not drawn)	9	16
Cc1ccc(CNC(=O)CCCn2c(=O)c3sccc3n(CC(=O)Nc3cc(Cl)ccc3C)c2=O)cc1	74*	21
CC(C)c1nc2c(c(=O)c3ccccc3n2C)c(=O)n1CCc1ccccc1	4	50*
O=C(c1ccc(F)cc1)N1CCN(c2ncnc3c2nnn3Cc2ccccc2)CC1	8	/
COc1ccc(-c2cncc(-c3cc(NCc4ccc(Cl)cc4)nc(C)n3)c2)cc1	8	18
CN(C(=O)c1cccc2cccnc12)c1nc2c(s1)CCc1occc1-2	69*	25
CCN1CCN(c2ncc(C(=O)NC3CC3)c(C)n2)CC1	8	1
Cc1nn(C)c2c1[C@@H](c1cc(Cl)c3c(c1)OCCO3)[C@H](NC(=O)c1ccccc1)C(=O)N2	-13	-30
CSc1cccc(NC(=O)CCc2ccc3nc(NC(C)=O)sc3c2)c1	16	54*
COc1ccc(NC(=O)CN2CCN(c3ccc(C(C)=O)cc3)CC2)cc1S(=O)(=O)N1CCCCC1	36*	54*
Cc1ccc(-c2cc(-c3cccc([N+](=O)[O-])c3)cc(-c3ccccc3)n2)o1	4	-8
COCC(=O)N1CC[C@@H]2Oc3ccccc3S(=O)(=O)N(Cc3ccccc3)[C@H]2CC1	1	1
O=C(Cc1c(F)cccc1Cl)Nc1ccc2c(c1)OCO2	24	-3
CC(C)c1ccc(OCC(=O)NCC2(N3CCN(C)CC3)CCCCC2)cc1	-2	30*
COc1ccc(OC)c(NC(=O)CSc2nc(C)nc3c2oc2ccccc23)c1	61*	18
CCOC(=O)c1noc2ncnc(NCc3cccc(OC)c3)c12	/	-2
CC(=O)N1C[C@@H]2C[C@@]3(C)[C@H](CCCC[C@@H]13)N2C(=O)c1cccc(=O)[nH]1	5	6
Cc1nnc(-c2ccc3ccn(CC(=O)NC4CCCCCC4)c3c2)o1	7	16
Cc1ccc(-c2nc(NC(=O)Nc3ccc(Cl)cc3)sc2C)cc1	60*	15
O=C(c1nc(CCS(=O)(=O)c2ccc(F)cc2)no1)N1CCCCCC1	-8	-8
O=C(Cc1ccc(Cl)cc1)N1CCC2(C1)CN(C(=O)c1cscn1)C2	12	15
COc1cc(NC(=O)c2cccnc2)ccc1NC(=O)c1cc2ccccc2o1	39*	-54
COC(=O)CCSc1nc2cc(OC)c(OC)cc2c(=N)n1Cc1cccc(C(F)(F)F)c1	-13	-27
O=C(Nc1ccc(Br)cc1)c1cc(CN2CCCC2)on1	-7	-5
SMILES	USP17 block	USP30 block
COC(=O)c1ccc(C2CC(=O)Nc3c2sc(C(=O)O)c3-c2ccc(OC)cc2)cc1 (stereo not drawn)	11	34*
CCCCCCCC[C@@H](C)[C@@H]1OC(=O)[C@H](CO)NC(=O)[C@H](C(=O)c2c[nH]c3ccccc23)NC(=O)[C@@H](CCC(=O)O)NC(=O)[C@H]1C	22	27
Nc1ccccc1SC(CC(=O)c1ccc(Cl)cc1)c1ccsc1 (stereo not drawn)	53*	-16
O=C(COc1ccc2c(c1)CCC2)Nc1ccc2c(c1)CCC2	59*	17
CC(=O)N1CCc2c(sc(NC(=O)c3cccc(Cl)c3)c2C#N)C1	-10	/
COC(=O)c1cc(O)cc(OC)c1C(=O)c1c(O)c(Cl)c(C)c(Cl)c1O	18	10
O=C(CCn1c(=O)c2ccccc2n(Cc2ccccc2F)c1=O)NCc1ccco1	-3	-26
O=C(CCC(=O)N1CCC(C(=O)N2CCOCC2)CC1)Nc1ccc(Oc2ccccc2)cc1	/	24
COc1ccc(CN2CCC([C@@H]3C[C@H](C(F)(F)F)n4ncnc4N3)CC2)cc1OC	1	10
O=C(C1CCCN(Cc2cccc(Cl)c2)C1)N1CCC(Cc2ccccc2)CC1 (stereo not drawn)	-13	-21
COCCNC(=O)N1CCCn2nc(-c3ccncc3)cc2C1	-32	-10
NC(=O)/C=C/c1ccccc1	0	6
Cc1oc2cc3oc(=O)c(CC(=O)N4CCC5(O)CCCCC5C4)c(C)c3cc2c1C (stereo not drawn)	5	23
Cc1ccccc1[C@H]1C[C@@H](O)[C@@H](O)[C@@H]1NC(=O)COc1ccccc1	21	39*
Cc1c(C(=O)NCc2ccco2)oc2c1/C(=N\O)CCC2	31*	3
Cc1nnc2ccc(S(=O)(=O)N(Cc3ccccc3)c3ccccc3)cn12	-36	-66
